The text below walks through data of PubChem BioAssay (NCI).

The panel holds about 83,000 compounds, 20% with a hit somewhere; the sample as a whole holds those more often.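 Negative percent growth values reflect cell death: -40 means 40% of the cells present at the start died, and -100 means all died.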 Active and inactive are the calls of the source. How the source made its calls: active means growth percent below 10; inactive means the rest.

Test systems include HCT-15 colon; HT29 colon; SNB-75 CNS; SNB-19 CNS; U251 CNS; PC-3 prostate; SK-MEL-5 melanoma; UACC-62 melanoma; LOX IMVI melanoma; SK-MEL-28 melanoma; SK-MEL-2 melanoma; EKVX NSCLC; SN12C renal; TK-10 renal; ACHN renal; CAKI-1 renal; A498 renal; CCRF-CEM leukemia; MOLT-4 leukemia; UO-31 renal.
Holding throughout (test): NCI-60 one-dose screen, 48 h (100 = growth as untreated, 0 = no growth, -100 = all killed)
Common to all, as to settings: 10 µM unless noted

As to `COc1cc(/C=C/C(=O)CC(=O)/C=C/c2ccc(OC(=O)CCNC34CC5CC(CC(C5)C3)C4)c(OC)c2)ccc1OC(=O)CCNC12CC3CC(CC(C3)C1)C2`, the growth in the assay on HCT-15 colon is 46.9% (inactive); in the assay on HT29 colon it was -70.6% (active); with SNB-75 CNS, 7.02% (active); with SNB-19 CNS, 29.6% (inactive); in the assay with U251 CNS, 22.2% (inactive); in the assay on PC-3 prostate it was 21% (inactive). Moreover, the growth was 25.3% (inactive) in the assay with SK-MEL-5 melanoma; 43.2% (inactive) in the assay with UACC-62 melanoma; 0.619% (active) in the assay on LOX IMVI melanoma; 33.6% (inactive) in the assay on SK-MEL-28 melanoma; 11.7% (inactive) in the assay on SK-MEL-2 melanoma; 21.6% (inactive) with EKVX NSCLC. Further, the growth in the assay on SN12C renal was 23.8% (inactive); with TK-10 renal, 70% (inactive); in the assay on ACHN renal it was 79.2% (inactive); with CAKI-1 renal, 49.1% (inactive); in the assay with A498 renal, 83.4% (inactive); in the assay with CCRF-CEM leukemia, -23.5% (active). In addition, in the assay on MOLT-4 leukemia, the growth was -25.1% (active).

Consider `COc1cc(/C=C/C(=O)C(C(=O)/C=C/c2ccc(OC(=O)CCNC34CC5CC(CC(C5)C3)C4)c(OC)c2)C(=O)CCNC23CC4CC(CC(C4)C2)C3)ccc1OC(=O)CCNC12CC3CC(CC(C3)C1)C2` (centres undefined), for which the growth in the assay on HCT-15 colon is -18.2% (active); in the assay on HT29 colon it was -71.6% (active); in the assay with SNB-75 CNS, -32.3% (active); with SNB-19 CNS, 39.2% (inactive); in the assay with U251 CNS, 7.57% (active); with PC-3 prostate, 13.6% (inactive). Besides, the growth was -36.8% (active) in the assay on SK-MEL-5 melanoma; 20.2% (inactive) in the assay on UACC-62 melanoma; -72.7% (active) with LOX IMVI melanoma; -8.59% (active) in the assay on SK-MEL-28 melanoma; 7.68% (active) with SK-MEL-2 melanoma; 19.6% (inactive) in the assay on EKVX NSCLC. In addition, the growth was 5.02% (active) with SN12C renal; 44.2% (inactive) with TK-10 renal; 6.38% (active) in the assay with ACHN renal; 18.6% (inactive) with CAKI-1 renal; -36.4% (active) in the assay on CCRF-CEM leukemia; -20.4% (active) in the assay on MOLT-4 leukemia.

On to `CC(C)N(Cc1ccccc1)c1c(Cl)ssc1=O`, for which the growth with HCT-15 colon is 108% (inactive); with HT29 colon, 100% (inactive); in the assay on SNB-75 CNS, 113% (inactive); with SNB-19 CNS, 101% (inactive); in the assay on U251 CNS it was 102% (inactive); in the assay with PC-3 prostate, 95.9% (inactive). Moreover, the growth in the assay on SK-MEL-5 melanoma was 104% (inactive); in the assay on UACC-62 melanoma, 93.1% (inactive); in the assay on LOX IMVI melanoma, 96.3% (inactive); with SK-MEL-28 melanoma, 101% (inactive); in the assay with SK-MEL-2 melanoma it was 93.7% (inactive); in the assay with EKVX NSCLC, 100% (inactive). The growth is 99.7% (inactive) in the assay on SN12C renal; 124% (inactive) in the assay on TK-10 renal; 102% (inactive) with ACHN renal; 113% (inactive) with CAKI-1 renal; 109% (inactive) with A498 renal; 121% (inactive) in the assay on MOLT-4 leukemia.

Regarding `CCN(CC)CCSc1ncnc2c1cnn2-c1ccc(S(N)(=O)=O)cc1`, the growth with HCT-15 colon was 89% (inactive); with HT29 colon it was 85.7% (inactive); with SNB-75 CNS, 108% (inactive); with SNB-19 CNS, 107% (inactive); in the assay on U251 CNS it was 92.9% (inactive); with PC-3 prostate it was 85.7% (inactive). Further, the growth was 79.1% (inactive) in the assay on SK-MEL-5 melanoma; 92.7% (inactive) in the assay on UACC-62 melanoma; 92.8% (inactive) in the assay with SK-MEL-28 melanoma; 96.5% (inactive) with SK-MEL-2 melanoma; 86.8% (inactive) in the assay on EKVX NSCLC; 89.5% (inactive) with SN12C renal. Moreover, the growth is 87.7% (inactive) in the assay on UO-31 renal; 103% (inactive) with TK-10 renal; 92.2% (inactive) in the assay on ACHN renal; 7.74% (active) in the assay on CAKI-1 renal; 92% (inactive) with A498 renal; 88.4% (inactive) with CCRF-CEM leukemia. The growth with MOLT-4 leukemia is 85.6% (inactive).

For `FC(F)(F)c1cc(-c2nnc3n2N=C(N2CCCC2)CS3)cc(C(F)(F)F)c1`, the growth was 96.9% (inactive) with HCT-15 colon; 86.2% (inactive) in the assay on HT29 colon; 29.6% (inactive) in the assay on SNB-75 CNS; 65.4% (inactive) in the assay with SNB-19 CNS; 37.6% (inactive) with U251 CNS; 84.2% (inactive) in the assay with PC-3 prostate. Moreover, the growth in the assay on SK-MEL-5 melanoma is 80.5% (inactive); with UACC-62 melanoma, 69.1% (inactive); in the assay with LOX IMVI melanoma, 84.3% (inactive); with SK-MEL-28 melanoma, 101% (inactive); in the assay on EKVX NSCLC it was 80.6% (inactive); with SN12C renal it was 69.2% (inactive). Moreover, the growth was 48.8% (inactive) in the assay with UO-31 renal; -22.1% (active) in the assay on TK-10 renal; 47.1% (inactive) in the assay with ACHN renal; 87.7% (inactive) with CAKI-1 renal; 10.6% (inactive) with A498 renal; 86.4% (inactive) with CCRF-CEM leukemia. The growth with MOLT-4 leukemia is 90.5% (inactive).

Consider `O=C(/C=C/c1cccc(Nc2ccnc3cc(Cl)ccc23)c1)c1ccc(Cl)cc1`, for which the growth with HCT-15 colon is 54.8% (inactive); with HT29 colon, 21.8% (inactive); in the assay on SNB-75 CNS it was 67.6% (inactive); in the assay with SNB-19 CNS it was 63.2% (inactive); in the assay on U251 CNS, 49.9% (inactive); in the assay on PC-3 prostate, 62.9% (inactive). Besides, the growth in the assay on SK-MEL-5 melanoma was 39.6% (inactive); in the assay with UACC-62 melanoma, 50.2% (inactive); in the assay on LOX IMVI melanoma it was 11.2% (inactive); in the assay on SK-MEL-28 melanoma, 71% (inactive); in the assay on EKVX NSCLC it was 60.3% (inactive); in the assay with SN12C renal it was 37.6% (inactive). In addition, the growth is 30.1% (inactive) in the assay on UO-31 renal; 49% (inactive) with TK-10 renal; 51.1% (inactive) in the assay on ACHN renal; 44.1% (inactive) in the assay on A498 renal; 24.4% (inactive) with CCRF-CEM leukemia; 24.1% (inactive) in the assay with MOLT-4 leukemia.

Consider `CCN(CC)c1ccc(C(=C2C=CC(=[N+](CC)Cc3cccc(S(=O)(=O)O)c3)C=C2)c2ccc(N(CC)Cc3cccc(S(=O)(=O)O)c3)cc2)cc1`, for which the growth was 85.1% (inactive) in the assay on HCT-15 colon; 12.8% (inactive) in the assay on HT29 colon; 33.2% (inactive) in the assay on SNB-75 CNS; 56.9% (inactive) with SNB-19 CNS; 20.8% (inactive) in the assay with U251 CNS; -3.18% (active) in the assay on PC-3 prostate. The growth in the assay with SK-MEL-5 melanoma was 54% (inactive); in the assay on UACC-62 melanoma, 63.8% (inactive); in the assay with LOX IMVI melanoma, 35.4% (inactive); with SK-MEL-28 melanoma, 30.3% (inactive); in the assay with EKVX NSCLC it was 33.2% (inactive); in the assay with SN12C renal it was 22.8% (inactive). Moreover, the growth with UO-31 renal is 45.4% (inactive); in the assay with TK-10 renal, 69.5% (inactive); in the assay on ACHN renal it was 77.3% (inactive); in the assay on A498 renal, 36% (inactive); with CCRF-CEM leukemia, 12.4% (inactive); in the assay with MOLT-4 leukemia, 48% (inactive).
